A selection: hits, their analogues and other compounds. The true share with any hit is near 9.2%.
ELG1 genotox = qHTS screen for small molecules that induce genotoxicity in human embryonic kidney (HEK293T) cells expressing luciferase-tagged ELG1. Potency, µM (series often up to 46 µM), usual class: activators. HEK293T ELG1-luciferase reporter, luminescence, 16 h. 330,000 tested, 1.3% active. AID 504466, 2011; note: nearly all actives have a fitted effect of over 60% in size
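Genotoxic stress is detected as increased luminescence from luciferase-tagged ELG1 in HEK293T cells, measured with ONE-Glo after a 16 hr treatment at 37 °C.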
FLuc counter = qHTS profiling assay for firefly luciferase inhibitor/activator using purifed enzyme and Km concentrations of substrates (counterscreen for miR-21 project). purified FLuc, Km substrates, luminescence inhibition. Luciferin 4-monooxygenase (Photinus pyralis), P08659. Potency, µM (highest dose often 57.5 µM), usual class: inhibitors. 360,000 tested, 6.9% active. AID 588342, 2011; note: nearly all actives have a fitted effect of over 55% in size
Target sequence (P08659 whole entry, looked up): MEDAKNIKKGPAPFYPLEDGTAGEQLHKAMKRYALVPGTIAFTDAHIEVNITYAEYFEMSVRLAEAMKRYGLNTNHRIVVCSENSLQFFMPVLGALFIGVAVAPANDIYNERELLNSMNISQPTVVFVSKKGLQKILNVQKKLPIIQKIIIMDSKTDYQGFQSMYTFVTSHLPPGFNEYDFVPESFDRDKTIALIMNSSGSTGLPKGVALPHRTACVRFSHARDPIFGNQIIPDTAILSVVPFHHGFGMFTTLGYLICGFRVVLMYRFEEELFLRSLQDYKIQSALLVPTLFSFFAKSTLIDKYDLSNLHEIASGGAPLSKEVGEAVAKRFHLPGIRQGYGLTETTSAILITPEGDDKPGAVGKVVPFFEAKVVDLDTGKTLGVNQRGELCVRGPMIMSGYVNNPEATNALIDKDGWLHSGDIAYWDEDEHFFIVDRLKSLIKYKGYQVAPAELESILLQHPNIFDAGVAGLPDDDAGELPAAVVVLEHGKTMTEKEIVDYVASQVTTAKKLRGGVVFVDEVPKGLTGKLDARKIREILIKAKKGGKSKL
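Biochemical qHTS of compounds, final roughly 60 µM downward over six points, against 10 nM purified firefly luciferase using Km concentrations of substrates (10 uM D-luciferin, 10 uM ATP) in Tris acetate pH 7.5 buffer; luminescence output.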
Rab9 prom act = qHTS Assay for Rab9 Promoter Activators; Potency, µM (series often up to 9.22 µM), most hits filed as activators; Huh7 Rab9 promoter-luciferase reporter, luminescence, 24 h; AID 485297, 2010; 320,000 tested, 2.8% active; note: nearly all actives have a fitted effect of over 60% in size
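Luminescence from Amplite-detected luciferase (10 minutes, ambient) reports Rab9 promoter activation. Before that, stable Rab9-luciferase Huh7 cells (1500/well, reduced-serum OP-MEM I plus 10% FBS) were exposed to compound for 24 hours at 37C.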
NPC1 prom act = qHTS Assay for NPC1 Promoter Activators. 320,000 tested, 2.4% active. Potency, µM (highest dose often 9.22 µM), hits mostly activators. AID 485313, 2010. Huh7 NPC1 promoter luciferase reporter, 24 h; note: nearly all actives have a fitted effect of over 60% in size
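Compounds in DMSO were transferred onto Huh7 NPC1-luciferase reporter cells pre-incubated 2 h; after 24 h at 37 °C, Amplite reagent was dispensed and luminescence recorded 10 min later.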
ELG1 repair inh = qHTS screen for small molecules that inhibit ELG1-dependent DNA repair in human embryonic kidney (HEK293T) cells expressing luciferase-tagged ELG1 | Potency, µM (top dose mostly 46.1 µM), actives largely listed as inhibitors | HEK293T ELG1-luciferase reporter, luminescence, 16 h; DNA damage induced by 5-fluorouridine | 330,000 tested, 2.3% active; note: nearly all actives have a fitted effect of over 55% in size
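5-Fluorouridine DNA damage + compound/DMSO, 2,000 cells/well, 16 h, 37 °C/5% CO2. ONE-Glo, 30 min RT, luminescence. Readout = decrease in reporter signal.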
SMN2 splice up = qHTS Assay for Enhancers of SMN2 Splice Variant Expression; HEK293 SMN2-luciferase splicing reporter, luminescence, 30-36 h; Potency, µM (doses to about 46.1 µM), actives largely listed as activators; 210,000 tested, 2.8% active; AID 1458, 2008; note: nearly all actives have a fitted effect of over 55% in size
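HEK293 cells carry an SMN2 […]–luciferase reporter in which exon 7 inclusion puts luciferase in frame. Cells were plated 10-12 h before compound addition, then incubated 30-36 h at 37C. ONE-Glo luminescence was read; sodium butyrate at 4.5 mM final served as control.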
Hits are given with their value; i = inactive; ? = inconclusive; nt = no result shown; [ ] = another dose, or the depositor's remark. Calls come from the whole dose curve; as a rule, active = well fitted curve in the direction sought with a large enough effect; inconclusive = small, poorly fitted or top-dose-only effect, or another doubt; inactive = no such curve, though single readings can be large; an effect the other way counts as inactive or inconclusive.

SMILES	ELG1 genotox	FLuc counter	Rab9 prom act	NPC1 prom act	ELG1 repair inh	SMN2 splice up
CCCC(=O)Nc1ccc2c(c1)Cc1ccccc1-2	?	9.5µM	2.5µM	1.8µM	?	nt
CC(=O)c1cccc(NC(=O)CN2C(=O)CN(C)C(=O)c3ccccc32)c1	nt	i	nt	nt	nt	nt
CC1(C)C(=O)NCCN1C(=O)CC1C(=O)NCCN1Cc1cccc(C(F)(F)F)c1 (stereo unspecified)	i	i	i	i	i	nt
Cc1cc2nc3n(c2cc1C)CC1CC(C(=O)NCC2CC2)N(C)C31 (stereo unspecified)	i	i	i	i	i	nt
COc1ccccc1NC(=O)Nc1cccc(NC(C)=O)c1	i	?	i	i	?	nt
Cc1c(NC(=O)c2ccc3c(c2)OCO3)cccc1-c1nc2ccccc2s1	i	3.38µM	i	i	i	i
COc1cc(/C=C/c2ccc3c([N+](=O)[O-])cccc3n2)ccc1OCC(=O)O	i	3.4µM	i	i	i	nt
Cc1ccc2c(=O)cc(C(=O)Nc3nnc(CC(C)C)s3)oc2c1C	nt	?	nt	nt	nt	i
COc1ccc(-c2nn(-c3ccccc3)cc2C(=O)NC(=S)N2CCOCC2)cc1OC	i	?	i	i	20.6µM	nt
Cc1cc(NC(=O)C2CCCCC2)nc2c1c(=O)oc1ccccc12	i	i	i	i	i	i
O=C(Nc1ccc(-c2nc3ccccc3s2)c(OC(=O)c2ccccc2)c1)c1ccccc1	?	?	1.4µM	1.6µM	?	2.8µM
N#C/C(=C\Nc1ccccc1O)c1nc2ccccc2o1	i	19µM	i	i	?	i[1.84 µM]
N#C/C(=C\c1cccc([N+](=O)[O-])c1)c1ccccn1	?	i	?	i	?	i
O=C1C(C=NCCCN2CCCC2=O)=C(O)c2ccccc21	18.4µM	19µM	?	?	?	?
Cc1ccccc1OCCNC(=O)c1ccc2ccccc2n1	21µM	4.8µM	3.2µM	?	?	22µM
CCC(=O)Nc1cccc(-c2nc3ncccc3o2)c1C	i	i	i	i	i	nt
CCOc1ccc(-c2ccc(SCC(=O)Nc3nnc(CC)s3)nn2)cc1	?	0.601µM	?	?	?	11.2µM
COc1ccc(N2CC(NC(=O)c3ccc(S(=O)(=O)N4CCCC4)cc3)CC2=O)cc1 (stereo unspecified)	nt	i	nt	nt	nt	nt
Cc1c(S(=O)(=O)c2cccc(Cl)c2)nnn1-c1cccc(C(F)(F)F)c1	nt	i	nt	nt	nt	i
Oc1ccccc1N1CCN(c2ncnc3scc(-c4ccc(F)cc4)c23)CC1	i	i	i	i	9.2µM	nt
CCOC(=O)CSc1nc2ccc(NC(=O)COc3ccc(F)cc3)cc2s1	nt	i	nt	nt	nt	nt
CC(C)(C)C(=O)N1CCN(c2nc3ccc(Cl)cc3s2)CC1	?	11µM	?	2µM	?	nt
CCOC(=O)C1CCN(C(=O)Nc2ccc3c(c2)nc(C)n3C)CC1	?	i	?	?	?	11µM
Cc1cccc(C)c1NC(=O)Cn1c(=O)n(Cc2ccc3c(c2)OCO3)c(=O)c2oc3ccccc3c21	nt	i	nt	nt	nt	nt
COC(=O)c1sccc1-c1ccc(C(=O)Nc2cccc(Cl)c2)o1	i	9.53µM	3.55µM	?	?	?
SMILES	ELG1 genotox	FLuc counter	Rab9 prom act	NPC1 prom act	ELG1 repair inh	SMN2 splice up
CC(C)CNC(=O)C(=O)N/N=C/c1cccs1	?	?	?	?	?	i
CC(=O)Oc1ccc(C(=O)Cc2ccccn2)c(O)c1	i	16.9µM	i	i	?	i
O=C(O)c1ccc2nc3c(nc2c1)-c1ccccc1C3=O	i	15µM	?	i	?	i
COc1cc(/C=N/NC(=O)c2nc(-c3ccccc3)n(-c3ccccc3)n2)ccc1O	i	?	i	i	?	i
COc1ccc2c(CNCCc3ccccc3OC)c(C(=O)O)n(Cc3ccc(F)cc3Cl)c2c1	nt	i	nt	nt	nt	nt
CC1Sc2ccc(S(=O)(=O)CCC(=O)NC3CCCC(C)C3C)cc2NC1=O (stereo unspecified)	i	i	i	i	i	nt
O=C(Cc1c(F)cccc1Cl)Nc1cc(S(=O)(=O)N2CCCCC2)ccc1N1CCOCC1	i	i	i	i	18µM	nt
O=C(NNC(=O)C12CC3CC(CC(C3)C1)C2)c1ccccc1O	i	15.1µM	i	i	i	nt
Cc1cc(C)nc(-n2nc(C)c3c2NC(=O)CC3c2cc(F)ccc2F)n1 (stereo unspecified)	nt	i	nt	nt	nt	nt
O=C(C[C@@H]1C/C=C/CC[C@@H](Cc2ccc(F)cc2)C(=O)O[C@@H](c2ccccc2)CNC1=O)NCCO	i	nt	nt	nt	7.3µM	nt
Cc1c(N(C(=O)c2ccccn2)C2(C(=O)NC3CCCCC3)CCCCC2)c(=O)n(-c2ccccc2)n1C	i	i	i	i	i	i
CC1(C)OC2C(CO)OC(n3cnc4c(=S)nc[nH]c43)C2O1 (stereo unspecified)	i	i	i	i	?	nt
O=[N+]([O-])c1ccccc1S(=O)(=O)Nc1cccc(S(=O)(=O)N2CCCC2)c1	i	nt	nt	nt	i	nt
O=C(C1CCN(c2nc3ccccc3[nH]2)CC1)N1CCN(c2cccc(Cl)c2)CC1	nt	i	nt	nt	nt	nt
Cn1c(CCNS(=O)(=O)c2ccccc2)nnc1SCc1cccnc1	i	i	i	i	i	nt
COc1ccc(Nc2nnc(-c3ccc(C)c(S(=O)(=O)N4CCN(C)CC4)c3)c3ccccc23)cc1	nt	16.9µM	nt	nt	nt	i
COc1nc(-c2ccccc2)ccc1-c1noc(-c2ccccc2Br)n1	nt	?	nt	nt	nt	i
Cc1cccc(N(Cc2ccccc2)C(=O)c2cccc(S(=O)(=O)N3CC(C)OC(C)C3)c2)c1 (stereo unspecified)	i	i	i	i	?	nt
Cc1cc(C)cc(-n2ccnc(NCc3ccc(F)cc3)c2=O)c1	nt	i	nt	nt	nt	nt
FC(F)(F)c1ccc(NCc2ccccn2)nc1	?	16.9µM	?	?	?	nt
O=C(Nc1ccncc1)c1ccc(Cl)c(S(=O)(=O)N2CCc3ccccc32)c1	i	i	i	i	?	nt
O=C(COC(=O)C1CCCCC1)Nc1ccccc1OC(F)F	i	23.9µM	i	i	i	i
COCCC1CCCCN1C(=O)c1ccc2nc(Cc3ccccc3F)oc2c1 (stereo unspecified)	10.3µM	8.49µM	2.82µM	1.78µM	?	nt
C/C(=N\Nc1nc2c(s1)CCCC2)c1ccccc1	?	1.1µM	3.5µM	?	?	11µM
Cc1cc(C)cc(N=C2NC(=O)/C(=C/c3cccs3)S2)c1	i	i	i	i	i	i
SMILES	ELG1 genotox	FLuc counter	Rab9 prom act	NPC1 prom act	ELG1 repair inh	SMN2 splice up
COC(=O)c1ccc2c(c1)C(=O)/C(=C/c1ccc(O)cc1)O2	i	?	?	i	?	i[1.84 µM]
Cc1ccc(C)c(C(=O)CN2C(=O)NC3(CCCCCC3)C2=O)c1	i	i	i	i	i	nt
CCC(Oc1ccc(F)cc1)C(=O)Nc1nc2c(s1)CCCC2 (stereo unspecified)	nt	i	nt	nt	nt	nt
Cc1cc(/C=N/NC(N)=S)c(C)n1-c1cccc(Cl)c1	i	i	i	i	i	i
Cc1c2ccccc2nc2c(F)c(NC(C)C)c(F)c(F)c12	?	3µM	?	?	?	16µM
CCNC(=S)Nc1ccc(OCc2nc3ccccc3s2)cc1	?	12µM	3.98µM	3.55µM	?	nt

Screens from PubChem.
